The whole screen tested about 310,000 compounds, of which about 2,200 (0.71%) showed an effect of 50% or more. The effect is printed as a negative number. What follows is part of a selection rich in strong results, with near analogues and random picks from the rest.
molecular target: human ether-à-go-go-related gene (hERG) potassium channel (human, UniProt Q12809); experiment: primary screen, population patch clamp on CHO cells stably expressing hERG; higher = less effect of the substance
Sequence (Q12809 whole entry, looked up): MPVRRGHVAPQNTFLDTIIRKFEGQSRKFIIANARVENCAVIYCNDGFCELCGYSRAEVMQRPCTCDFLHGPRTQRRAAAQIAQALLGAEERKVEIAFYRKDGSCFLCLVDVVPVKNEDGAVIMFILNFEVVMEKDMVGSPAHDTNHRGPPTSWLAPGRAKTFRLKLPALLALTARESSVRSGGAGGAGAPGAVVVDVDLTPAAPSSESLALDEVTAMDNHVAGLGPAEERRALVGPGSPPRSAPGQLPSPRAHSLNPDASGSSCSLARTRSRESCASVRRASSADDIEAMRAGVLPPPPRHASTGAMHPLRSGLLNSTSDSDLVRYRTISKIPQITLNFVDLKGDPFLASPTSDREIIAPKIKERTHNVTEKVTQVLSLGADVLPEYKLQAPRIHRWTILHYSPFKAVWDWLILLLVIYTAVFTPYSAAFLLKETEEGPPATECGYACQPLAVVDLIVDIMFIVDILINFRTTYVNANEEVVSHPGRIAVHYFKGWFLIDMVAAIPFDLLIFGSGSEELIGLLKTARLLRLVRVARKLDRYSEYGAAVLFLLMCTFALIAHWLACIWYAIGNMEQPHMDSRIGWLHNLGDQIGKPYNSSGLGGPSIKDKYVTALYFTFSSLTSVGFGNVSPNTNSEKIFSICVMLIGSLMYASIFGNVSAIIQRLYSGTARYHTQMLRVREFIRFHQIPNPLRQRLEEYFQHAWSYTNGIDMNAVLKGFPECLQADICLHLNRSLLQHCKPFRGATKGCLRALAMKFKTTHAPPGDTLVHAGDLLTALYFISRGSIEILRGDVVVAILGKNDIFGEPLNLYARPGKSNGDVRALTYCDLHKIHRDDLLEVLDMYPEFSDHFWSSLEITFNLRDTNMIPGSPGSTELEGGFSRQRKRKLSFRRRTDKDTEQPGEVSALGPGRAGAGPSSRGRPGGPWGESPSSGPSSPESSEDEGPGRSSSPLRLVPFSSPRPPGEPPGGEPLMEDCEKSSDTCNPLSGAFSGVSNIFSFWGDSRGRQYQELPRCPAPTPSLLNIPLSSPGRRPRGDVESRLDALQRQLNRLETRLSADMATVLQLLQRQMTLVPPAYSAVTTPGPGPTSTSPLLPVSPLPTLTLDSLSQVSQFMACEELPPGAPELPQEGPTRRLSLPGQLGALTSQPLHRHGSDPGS

| SMILES | hERG current change (%, negative = inhibition) at 1uM [%] |
| --- | --- |
| COc1ccc2[nH]cc(C(=O)CN(C)C)c2c1 | 11.4 |
| N#Cc1nc(-c2ccc(F)cc2)oc1NCc1cccc2c1OCO2 | 13.6 |
| COC(=O)c1[nH]c2ccc(Cl)cc2c1NC(=O)CCN1CCN(C2CCCCC2)CC1 | -69.5 |
| O=C(NCCN1CCN(C(=O)c2ccc([N+](=O)[O-])cc2)CC1)C(=O)NCc1ccccc1 | -85.9 |
| Cc1ccc(Nc2nc(N)nc(CN3CCN(Cc4ccc5c(c4)OCO5)CC3)n2)cc1 | -53.4 |
| Cc1cc(C)nc(SCCC(=O)N(C)C)n1 | 11 |
| COc1ccccc1N1CCN(Cc2ccccc2)CC1.O=C(O)C(=O)O | 6.85 |
| O=C(NCCc1nc2ccccc2[nH]1)/C(=C/c1ccc2c(c1)OCO2)NC(=O)c1ccccc1 | -14.2 |
| CC(OC(=O)CCCC(=O)Nc1ccc(F)cc1)C(=O)c1ccccc1 (centres unmarked) | 12.7 |
| Cc1ccc(OCC(O)CNCc2ccc(F)cc2)cc1 (centres unmarked) | -14.2 |
| Cc1nc2ccccn2c1CN(C)C(=O)C1CCC(=O)N(CCc2cccc(F)c2)C1 (centres unmarked) | -10.4 |
| O=C(Nc1cccc(O)c1)c1ccc(C(=O)c2ccccc2)o1 | -1.55 |
| Cc1ccc(CNC(=O)c2cc3c(=O)n4ccccc4nc3n(Cc3ccco3)c2=N)cc1 | -38.1 |
| COc1cc(NC(=O)[C@H]2CSCN2C(=O)[C@@H]2CCC(=O)N2)cc(OC)c1OC | 10.8 |
| Cc1cc(C(=O)N2CCN(c3ccc([N+](=O)[O-])cc3)CC2)no1 | -36 |
| CC1(C)O[C@@H]2C[C@H]3[C@@H]4C[C@H](F)C5=CC(=O)CC[C@]5(C)[C@H]4[C@@H](O)C[C@]3(C)[C@]2(C(=O)CO)O1 | 18.1 |
| COc1cccc(C2=CC(c3cc(OC)ccc3OC)n3nnnc3N2)c1 (centres unmarked) | 15.2 |
| CN(C)c1ccc(/C=C(\NC(=O)c2ccccc2)C(=O)NCCN2CCOCC2)cc1 | 8 |
| O=C(CCc1nnc(CCCCc2ccccc2)o1)NCCN1CCOC1=O | 9.65 |
| Cc1cc(NC(=O)c2ccccc2)n(-c2ccccc2)n1 | 12.1 |
| COc1cccc(Nc2cc(C)nc3ccccc23)c1 | -65.2 |
| COc1cc(S(=O)(=O)Nc2ncn[nH]2)ccc1Cl | 13.5 |
| CCOc1ccc(C(=O)COC(C)=O)cc1 | 9.74 |

From publication PMC4336329 (PLoS ONE, 2015)
